Measurements as given in PubChem BioAssay (Tox21).
A number with no mark means an inactive call. The source made the active and inactive calls. Calls follow the shape of the dose curve; as a rule, active = well fitted curve in the direction sought with a large enough effect in the repeat runs; inconclusive = weak or mixed curves; inactive = flat fitted curve, though single readings scatter.

Experiment: qHTS assay to test for compound auto fluorescence at 590 nm (red) in HEK293 cells (AID 720679); also: potency is read from the fitted curve at half-maximal effect
Details: red autofluorescence 540/590 nm; series mostly up to 91.3 µM; fluorescence, % of fluorescent control: at the top concentration
Outline: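 HEK293 cells (2,000/well, medium with 10% dialyzed FBS) attached for 4-5 hr at 37C, received 23 nL compound and were incubated overnight at 37C, 5% CO2. Red fluorescence was then read at 540/590nm Ex/Em, referenced to Rose Bengal sodium.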
% is scaled to controls: 0 for no effect and ±100 for the full control effect; tags tell the direction and shape of the fitted curve or compound fluorescence and quenching.

SMILES | fluorescence, % of fluorescent control | Potency
NCC(=O)CCC(=O)O | 0.0897% [at 46 µM] | 
O=C1OC(=O)C2C3C=CC(C3)C12 (stereo unspecified) | -0.106% | 
C=C(C)C(=O)OCCOCC | -0.791% | 
CC1(c2ccccc2)OC(C(=O)O)=CC1=O (stereo unspecified) | -0.191% [at 46 µM] | 
C[N+](C)(C)CCOC(=O)CCC(=O)OCC[N+](C)(C)C | 0.497% [at 46 µM] | 
CC(=O)c1ccc2c(c1)N(CCCN(C)C)c1ccccc1S2 | 0.0215% [at 18.6 µM] | 
CN1CCN(C(c2ccccc2)c2ccccc2)CC1 | -0.0303% [at 18.6 µM] | 
Clc1ccc(Cn2c(CN3CCCC3)nc3ccccc32)cc1 | 0.574% [at 18.6 µM] | 
CC1=CC=C(C(C)C)CC1 | -0.0428% | 
C[C@H]1C[C@H]2[C@@H]3CCC4=CC(=O)C=C[C@]4(C)[C@@]3(Cl)[C@@H](O)C[C@]2(C)[C@@]1(O)C(=O)CO | 0.0899% [at 46 µM] | 
CCCCCCCCO[C@@H]1O[C@H](CO)[C@@H](O)[C@H](O)[C@H]1O | -0.404% | 
CC(C)(O)c1ccc(CNC(=O)c2cccnc2Oc2ccc(F)cc2)cc1 | -0.0259% | 
c1ccc(CNCCNCc2ccccc2)cc1 | 0.0322% [at 46 µM] | 
CC(COCCO)OCCO (stereo unspecified) | -0.314% | 
O=S(=O)(Oc1ccc(Cl)cc1)c1ccccc1 | -0.667% | 
COS(=O)(=O)C(F)(F)F | -0.31% [at 95.7 µM] | 
Nc1cccc([N+](=O)[O-])c1 | 0.565% | 
CC/C=C\CCOC(=O)CC | 0.0488% | 
O=C(c1ccc(F)cc1)C1CCN(CCn2c(=S)[nH]c3ccccc3c2=O)CC1 | -0.801% [at 46 µM] | 
CCN(CC)c1ccc2c(-c3ccccc3C(=O)O)c3ccc(=[N+](CC)CC)cc-3oc2c1 |  | 1120 nM [fluorescent] (active)
ClCCOCCOCCCl | -0.17% | 
CN(C)C(=O)NC1(c2ccccc2)CCN(CC[C@@]2(c3ccc(F)c(F)c3)CN(C(=O)c3ccccc3)CCO2)CC1 | -0.49% | 
CC1=CCCC(C)(C)C12CCC(C)O2 (stereo unspecified) | 0.368% | 
Nc1ccccc1S(=O)(=O)c1ccccc1 | 0.016% | 
COc1ccc(C(=O)c2ccc(OC)cc2O)c(O)c1 | -0.25% | 
C=CC1CC2C=CC1C2 (stereo unspecified) | 0.197% | 
CC(=O)c1ccc2c(c1)N(CCCN1CCC(CCO)CC1)c1ccccc1S2 | -0.278% [at 18.6 µM] | 
COC(=O)c1ccc(I)cc1S(=O)(=O)NC(=O)Nc1nc(C)nc(OC)n1 | 0.286% | 
COC(=O)C1=C(C)NC(COC(N)=O)=C(C(=O)OC(C)C)C1c1cccc(Cl)c1Cl (stereo unspecified) | 0.267% [at 46 µM] | 

Experiment: qHTS assay to test for compound auto fluorescence at 535 nm (green) in HEK293 cells (AID 720680)
Details: green autofluorescence 485/535 nm; series mostly up to 91.3 µM; fluorescence, % of fluorescein: at the top concentration

SMILES | fluorescence, % of fluorescein
NCC(=O)CCC(=O)O | -0.0266% [at 46 µM]
O=C1OC(=O)C2C3C=CC(C3)C12 (stereo unspecified) | 0.0353%
C=C(C)C(=O)OCCOCC | 0.0474%
CC1(c2ccccc2)OC(C(=O)O)=CC1=O (stereo unspecified) | 0.0849% [at 46 µM]
C[N+](C)(C)CCOC(=O)CCC(=O)OCC[N+](C)(C)C | 0.0213% [at 46 µM]
CCOC(=O)Cc1cccc2ccccc12 | 0.0678%
CC(=O)c1ccc2c(c1)N(CCCN(C)C)c1ccccc1S2 | -0.246% [at 18.6 µM]
CN1CCN(C(c2ccccc2)c2ccccc2)CC1 | 0.0022% [at 18.6 µM]
Clc1ccc(Cn2c(CN3CCCC3)nc3ccccc32)cc1 | 0.026% [at 18.6 µM]
CC1=CC=C(C(C)C)CC1 | 0.0197%
C[C@H]1C[C@H]2[C@@H]3CCC4=CC(=O)C=C[C@]4(C)[C@@]3(Cl)[C@@H](O)C[C@]2(C)[C@@]1(O)C(=O)CO | -0.0466% [at 46 µM]
CCCCCCCCO[C@@H]1O[C@H](CO)[C@@H](O)[C@H](O)[C@H]1O | 0.0152%
CC(C)(O)c1ccc(CNC(=O)c2cccnc2Oc2ccc(F)cc2)cc1 | 0.183%
c1ccc(CNCCNCc2ccccc2)cc1 | 0.0059% [at 46 µM]
COC(C)OC | 0.0544%
CC(COCCO)OCCO (stereo unspecified) | 0.0666%
O=S(=O)(Oc1ccc(Cl)cc1)c1ccccc1 | 0.0346%
COS(=O)(=O)C(F)(F)F | 0.0024% [at 95.7 µM]
CCNc1cc(O)ccc1C | 2.77%

SMILES | fluorescence, % of fluorescein
Nc1cccc([N+](=O)[O-])c1 | 0.137%
CC/C=C\CCOC(=O)CC | 0.0552%
O=C(c1ccc(F)cc1)C1CCN(CCn2c(=S)[nH]c3ccccc3c2=O)CC1 | 0.0396% [at 46 µM]
CC(C)CC(=O)C1C(=O)c2ccccc2C1=O | 0.0198%
ClCCOCCOCCCl | 0.0248%
CCCCc1ncc(/C=C(\Cc2cccs2)C(=O)O)n1Cc1ccc(C(=O)O)cc1 | -0.0132% [at 46 µM]
CN(C)C(=O)NC1(c2ccccc2)CCN(CC[C@@]2(c3ccc(F)c(F)c3)CN(C(=O)c3ccccc3)CCO2)CC1 | 0.0277%
CC(=O)NO | -0.146% [at 46 µM]
COc1cc2nc(N3CCN(C(=O)C4COc5ccccc5O4)CC3)nc(N)c2cc1OC (stereo unspecified) | 0.0796% [at 46 µM]
CC1=CCCC(C)(C)C12CCC(C)O2 (stereo unspecified) | -0.094%
Nc1ccccc1S(=O)(=O)c1ccccc1 | -0.144%
COc1ccc(C(=O)c2ccc(OC)cc2O)c(O)c1 | 0.0172%
C#CCN(C)CCCOc1ccc(Cl)cc1Cl | -0.104% [at 46 µM]
C=CC1CC2C=CC1C2 (stereo unspecified) | 0.0805%
CC(=O)c1ccc2c(c1)N(CCCN1CCC(CCO)CC1)c1ccccc1S2 | -0.0765% [at 18.6 µM]
COC(=O)c1ccc(I)cc1S(=O)(=O)NC(=O)Nc1nc(C)nc(OC)n1 | 0.0435%
C=C1[C@H]2CC[C@@H]3[C@H]2C(C)(C)CCC[C@]13C | 0.024%
COC(=O)C1=C(C)NC(COC(N)=O)=C(C(=O)OC(C)C)C1c1cccc(Cl)c1Cl (stereo unspecified) | -0.116% [at 46 µM]
